Experimental data taken from the supplement of paper PMC6555819.

Columns and labels:
Assay in all cases: PBM binding z-score (relative to random genomic background probes); higher = stronger binding; sequences stand for … in GC…GCGATTGACAGCGTAGAATGAAGG
[1] = system: PPARg:RXRa DBDmut IVT, anti-RXR (DBD mutation: RXRa K156A/R161A, NR concentration 270 nM, RXRa partner concentration 90 nM)
In short: (§1)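 Ligand-free nuclear receptor dimers were applied to custom Agilent 4×180K protein-binding microarrays whose double-stranded probes carried direct-repeat seeds, single-nucleotide variants, half-site ablations and random human genomic background sequences in 34-nt variable regions. Incubation lasted 1 h. Binding z-scores were computed against the random background probes from regression-normalized fluorescence.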

[2] = system: PPARg:RXRa IVT, anti-PPARg (NR concentration 270 nM, RXRa partner concentration 90 nM)
In short: as §1

[3] = system: PPARg DBDmut:RXRa IVT, anti-PPARg (DBD mutation: PPARg1 K132A/R137A, NR concentration 270 nM, RXRa partner concentration 90 nM)
In short: as §1

[4] = system: PPARg DBDmut IVT, anti-PPARg (DBD mutation: PPARg1 K132A/R137A, NR concentration 270 nM)
In short: as §1

[5] = system: PPARg homodimer (NR concentration 180 nM)
In short: as §1

[6] = system: PXR:RXRa (NR concentration 270 nM, RXRa partner concentration 90 nM)
In short: as §1

[7] = system: PXR homodimer (NR concentration 270 nM)
In short: as §1

[8] = system: RARa:RXR (NR concentration 270 nM, RXRa partner concentration 90 nM)
In short: as §1

[9] = system: RARa homodimer (NR concentration 270 nM)
In short: as §1

[10] = system: RARb:RXRa (NR concentration 270 nM, RXRa partner concentration 90 nM)
In short: as §1

[11] = system: RARb homodimer (NR concentration 270 nM)
In short: as §1

[12] = system: RARg:RXRa (NR concentration 270 nM, RXRa partner concentration 90 nM)
In short: as §1

[13] = system: RARg homodimer (NR concentration 270 nM)
In short: as §1

[14] = system: RXRa DBDmut IVT, anti-RXR (DBD mutation: RXRa K156A/R161A, NR concentration 90 nM)
In short: as §1

[15] = system: RXRa homodimer (NR concentration 180 nM)
In short: as §1

[16] = system: THRa:RXRa (NR concentration 90 nM, RXRa partner concentration 90 nM)
In short: as §1

[17] = system: THRa homodimer (NR concentration 90 nM)
In short: as §1

[18] = system: VDR homodimer (NR concentration 270 nM)
In short: as §1

Sequence | PBM binding z-score [1] | PBM binding z-score [2] | PBM binding z-score [3] | PBM binding z-score [4] | PBM binding z-score [5] | PBM binding z-score [6] | PBM binding z-score [7] | PBM binding z-score [8] | PBM binding z-score [9] | PBM binding z-score [10] | PBM binding z-score [11] | PBM binding z-score [12] | PBM binding z-score [13] | PBM binding z-score [14] | PBM binding z-score [15] | PBM binding z-score [16] | PBM binding z-score [17] | PBM binding z-score [18]
AGTCAAAGTTCAGTACGAGGTAACGTAAAGCACG | -0.11 | 1.83 | 0.68 | 0.981 | 1.69 | 3.02 | 1.72 | 2.35 | 1.06 | 4.11 | 3.01 | 4.32 | 4.54 | 3.09 | 2.66 | 3.64 | 1.21 | 2.62
TAGCCTAGGTCATTGGGCCAGTTTAGTACGCATC | 2.53 | 3.45 | -0.6 | 0.202 | 0.893 | 1.71 | -0.11 | 2.11 | -0.422 | 3.52 | 2.94 | 3.74 | 3.68 | 1.46 | 2.81 | 3.03 | 1 | 1.46
AGAATGAGGTTAAGATCTGGGAAACAGAATACAT | 2.76 | 3 | 1.23 | 0.832 | 0.543 | 1.03 | 0.115 | 1.69 | 0.301 | 1.9 | 0.808 | 2.11 | 1.54 | 1.04 | 2.48 | 2.26 | 0.582 | 0.27
TCTCGGAGGACACGATAGGTCAGAGCTCGACATC | 1.4 | 0.606 | -0.736 | -0.55 | 0.932 | 0.843 | -0.337 | 1.59 | -0.7 | 2.66 | 3.02 | 2.49 | 3.18 | 0.695 | 1.43 | 2.47 | 0.393 | 0.242
AGACCAAGGTGATCGTGAGGTCGTTGATACTAAC | 0.783 | 0.9 | -0.832 | -0.109 | 0.38 | 2.79 | 0.858 | 1.72 | -0.21 | 1.32 | 1.51 | 1.99 | 0.635 | 0.408 | 1.37 | 3.4 | 2.04 | 2.56
TTGCCTAGGTCATTCAGGGGCCAGTATAGAAAGC | 1.9 | 2.33 | 0.195 | -0.447 | 2.69 | 2.63 | 0.107 | 4.21 | -0.129 | 3.93 | 3.3 | 6.09 | 4.46 | 2.14 | 2.76 | 3.48 | 0.747 | 1.75
TCTAGTTGGTCACTGAGGTCACACACGACGGGTA | 2.68 | 4.25 | 2.09 | 2.11 | 4.13 | 4.97 | 2.81 | 5.06 | 2.05 | 4 | 4.59 | 4.76 | 4.83 | 1.56 | 5.14 | 4.47 | 5.09 | 4.16
TAGACAGGGTCAAAGGCCAGAGTACGAATGTCGA | 0.674 | 3.81 | 1.39 | 0.376 | 1.55 | 4.13 | 0.121 | 5.65 | 0.0319 | 4.28 | 3.3 | 5.52 | 4.86 | 2.49 | 6.9 | 3.23 | 0.292 | 2.18
